# An excerpt weighted towards active compounds, which were near 1.6% of everything screened.
# KCNQ2 inh – rat KCNQ2 potassium channel inhibitors, primary screen, cell-based, CHO-K1, FluxOR thallium flux, B-score; 310,000 tested, 1.1% active; Potassium voltage-gated channel subfamily KQT member 2 (Rattus norvegicus), O88943; 20 min; active compounds read low; AID 2156, 2009; B-score at 10 µM;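 active means fluorescence ratio B-score at most minus 3 library SDs, with starting brightness B-score within 2 library SDs, cut at about -5.5 in these data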
# KCNQ2 pot – potentiators of rat KCNQ2 potassium channel; Potassium voltage-gated channel subfamily KQT member 2 (Rattus norvegicus), O88943; CHO-K1 KCNQ2, FluxOR thallium flux fluorescence; active compounds read high; B-score at 10 µM; 310,000 tested, 0.54% active;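 active means fluorescence ratio B-score at least 3 SD of library B-scores, with initial fluorescence B-score within 3 of them, cut at about 5.3 in these data; same plate scores as AID 2156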;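 further: B-score of peak minus minimum over baseline fluorescence ratio after K+ and Tl+ stimulus; positive B-score means potentiation of KCNQ2 with more thallium influx and brighter signal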
# Kir21 confirm – mouse Kir2.1 channel blockers, retest, confirmation, cell-based, FluxOR thallium flux, duplicate. 2,300 tested, 41% active. Kir2.1-expressing cells, FluxOR thallium flux fluorescence; active compounds read low. Tl flux remaining, % of negative control (active compounds read low), % at 10 µM. shares compounds with KCNQ2 pot;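 active means Primary-screen hit whose thallium flux fell at least 3 control SD below untreated wells in both duplicates, with normal baseline fluorescence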;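 further: 0% = blank wells without stimulus and 100% = stimulated no-compound controls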
# Target sequence (P35561 whole entry, looked up): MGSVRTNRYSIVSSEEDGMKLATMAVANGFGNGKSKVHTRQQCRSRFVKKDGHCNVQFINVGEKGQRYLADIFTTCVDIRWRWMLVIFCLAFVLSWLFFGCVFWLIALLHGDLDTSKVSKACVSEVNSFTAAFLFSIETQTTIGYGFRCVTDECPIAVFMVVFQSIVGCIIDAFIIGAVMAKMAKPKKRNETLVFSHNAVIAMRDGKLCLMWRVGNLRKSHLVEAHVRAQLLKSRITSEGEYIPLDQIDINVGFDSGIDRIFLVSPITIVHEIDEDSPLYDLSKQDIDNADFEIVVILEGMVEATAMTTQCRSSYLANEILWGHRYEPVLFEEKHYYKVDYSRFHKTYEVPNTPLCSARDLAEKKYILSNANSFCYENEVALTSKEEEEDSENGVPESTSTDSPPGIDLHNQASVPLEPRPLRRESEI
# HEK293 Tl flux – alters thallium flux in parental HEK293 cells, Kir2.1 counter-screen; 2,300 tested, 19% active; FluxOR signal as % of negative control (100 = no effect), % at 10 µM; FluxOR thallium flux fluorescence; 0% = unstimulated blank wells; shares compounds with KCNQ2 pot;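 active means dye signal at least 3 control SD above or below untreated wells in both duplicates, raw fluorescence within 3, either direction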;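 further: percent is based on the flux ratio of peak minus minimum fluorescence over baseline F0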
# CHO-K1 Tl ctr – nonspecific thallium flux increase in parental CHO-K1, confirmation, counter-screen for KCNQ2 potentiator project, cell-based, FluxOR thallium flux, duplicate. shares compounds with KCNQ2 pot. parental CHO-K1 cells, FluxOR thallium flux fluorescence; zero = vehicle mean+3SD, 100% = vehicle-minus-blank window. activity increase over 3SD of controls, % at 10 µM. 1,200 tested, 43% active. AID 2282, 2010;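 active means signal rise of at least 3 SD above the untreated control mean, in both duplicate wells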;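 further: counter screen of KCNQ2 potentiator hits so any rise reflects channel-independent effects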
# KCNQ1 pot spec – human KCNQ1 channel potentiation off-target, confirmation, selectivity assay for KCNQ2 potentiator project, cell-based, CHO, FluxOR thallium flux; shares compounds with KCNQ2 pot; activation over 3SD threshold, % at 10 µM; CHO KCNQ1 stable, FluxOR thallium flux fluorescence; beyond 3SD, as % of vehicle-control signal; 1,200 tested, 28% active;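 active means fluorescence ratio rise of at least 3 SD of vehicle wells above their mean, in both replicate wells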;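 further: 0% = vehicle mean plus 3 SD and 100% = vehicle minus unstimulated blank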
# KCNQ2 pot conf – rat KCNQ2 channel potentiators, confirmation, cell-based, CHO, FluxOR thallium flux, duplicate | CHO-KCNQ2 cells, FluxOR thallium flux fluorescence | AID 2287, 2010 | potentiation, less the hit threshold, % at 10 µM | 1,200 tested, 68% active | shares compounds with KCNQ2 pot;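 active means fluorescence ratio rising 3 SD or more over the vehicle control mean in both replicates, plus primary screen hit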;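 further: peak minus minimum thallium fluorescence divided by baseline after K/Tl stimulus; 0% = vehicle mean plus 3 SD and 100% = vehicle minus unstimulated blank difference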
# Kir21 spec – mouse Kir2.1 channel activation off-target, confirmation, selectivity assay for KCNQ2 potentiator project, cell-based, HEK293, FluxOR thallium flux; shares compounds with KCNQ2 pot; HEK293 Kir2.1, FluxOR thallium flux fluorescence; activity over 3SD threshold, % at 10 µM; 1,200 tested, 2% active; AID 2345, 2010;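 active means fluorescence ratio rise of at least 3 SD above the vehicle-control mean, seen in both replicates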;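 further: 0% = vehicle mean plus 3 SD and 100% = vehicle minus no-stimulus blank window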
# KCNQ2 W236L pot – potentiators of retigabine-insensitive KCNQ2 W236L, mechanism study for KCNQ2 potentiator project, cell-based, rat KCNQ2 W236L, CHO, automated patch clamp | current increase over 3SD of negative controls (%), active compounds read high, % at 25 µM | AID 2558, 2010 | 940 tested, 10% active | shares compounds with KCNQ2 pot | automated patch clamp current;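 active means current increase at least 3 SD of the untreated controls above them in both duplicate recordings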
# Numbers without * were called inactive; i = inactive; nt = no result given.
SMILES,KCNQ2 inh,KCNQ2 pot,Kir21 confirm,HEK293 Tl flux,others
Cc1cc(S(=O)(=O)Nc2ccc3ccccc3c2)c(C)s1,i,0.87,nt,nt,
CCCCOc1ccc(CCC(=O)N/N=C/c2ccco2)cc1,i,9.1*,i,i,CHO-K1 Tl ctr=47*;KCNQ1 pot spec=65*;KCNQ2 pot conf=33*;Kir21 spec=-38;KCNQ2 W236L pot=i
CCN(CC)CCNC(=O)c1cc2c(-c3ccc(Cl)cc3)nn(C)c2s1,i,nt,nt,nt,
Cc1cccc(CNC(=O)C2CCC(=O)N(CCc3cccc(F)c3)C2)n1 (stereo not given),i,0.84,nt,nt,
COc1cccc(C(C)NC(=S)NCc2ccc(Cl)cc2)c1 (stereo not given),i,0.34,52%*,i,
Cc1ccc(C2Cc3cc(O)c(O)cc3CN2)cc1 (stereo not given),i,nt,28%*,62%*,
CC(=O)CC1(O)C(=O)N(Cc2ccccc2)c2ccccc21 (stereo not given),i,0.22,nt,nt,
Cc1cc(C)c(S(=O)(=O)/N=C2\C=C(Nc3ccc(C(=O)O)cc3)C(=O)c3ccccc32)c(C)c1,i,7.9*,i,i,CHO-K1 Tl ctr=9.1*;KCNQ1 pot spec=-7;KCNQ2 pot conf=0;Kir21 spec=-4;KCNQ2 W236L pot=i
COc1ccc(-c2oc3ccccc3c(=O)c2OC(C)=O)cc1,i,6.7*,i,310%*,CHO-K1 Tl ctr=89*;KCNQ1 pot spec=-21;KCNQ2 pot conf=19*;Kir21 spec=-27;KCNQ2 W236L pot=i
CC(Nc1ncnc2ccccc12)c1ccccc1 (stereo not given),i,2.4,nt,nt,
CCCN(CCC)S(=O)(=O)c1ccc(Cl)c(OC)c1,i,nt,55%*,i,
CCOc1ccccc1CNCc1ccc(C(=O)O)cc1,i,nt,nt,nt,
CCCc1nnc(NC(=O)c2nc(S(=O)(=O)Cc3cccc(C)c3)ncc2Cl)s1,i,15*,nt,nt,CHO-K1 Tl ctr=-11;KCNQ1 pot spec=-46;KCNQ2 pot conf=99*;Kir21 spec=-72;KCNQ2 W236L pot=34%*
O=C(CSc1nnc(-c2cccnc2)n1Cc1ccco1)c1ccc(Br)cc1,i,nt,68%*,72%*,
COc1ccccc1N1CCN(C(=O)c2cc3cc(C)ccc3[nH]2)CC1,i,1.7,nt,nt,
COc1ccccc1CCN1CCCC(CN(C)C(=O)CCC(N)=O)C1 (stereo not given),i,0.7,nt,nt,
CCCCCCCCCCOC(=O)Cn1c(COc2ccc(OC)cc2)[n+](C)c2ccccc21,i,1.6,i,i,
CCCCOc1ccc(Br)cc1/C(C)=N/NC1=NCCN1,i,nt,i,i,
Cc1cc(C)cc(NC(=S)N2CC(C)OC(C)C2)c1 (stereo not given),i,nt,nt,nt,
COc1cccc(CC2(CO)CCN(Cc3ccc4cccc(F)c4n3)CC2)c1,i,0.06,nt,nt,
CCN(CC)CCCN(C(=O)c1ccco1)c1nc(-c2ccc(Cl)cc2)cs1,i,nt,51%*,i,
Cc1ccc(C(=O)CSC2=C(C#N)C(c3ccco3)C3=C(CCCC3=O)N2)cc1 (stereo not given),i,6.6*,i,i,CHO-K1 Tl ctr=0.0*;KCNQ1 pot spec=5.9*;KCNQ2 pot conf=-7;Kir21 spec=-30
O=C(CCCN1CCOCC1)c1ccc2c(c1)OCCO2,i,0.39,nt,nt,
c1ccc(COc2ccccc2CNC2CCCC2)cc1,i,2.2,nt,nt,
Cc1ccc(-c2cc(C(=O)N3CCCC(C(F)(F)F)C3)c3ccccc3n2)o1 (stereo not given),i,nt,nt,nt,
SMILES,KCNQ2 inh,KCNQ2 pot,Kir21 confirm,HEK293 Tl flux,others
CN(C)Cc1cc2ccccc2c2c1COC2,i,nt,nt,nt,
COc1ccc2oc(C(=O)OCC(=O)Nc3ccc(C(=O)N(C)C)cc3)c(C)c2c1,i,1,nt,nt,
Cc1ccc(S(=O)(=O)NCc2cn3ccccc3n2)c(C)c1,i,nt,nt,nt,
Cc1ccc(S(=O)c2snnc2C)cc1 (stereo not given),i,nt,nt,nt,
CC(C#N)Sc1ncnc2sc(-c3ccccc3)cc12 (stereo not given),i,0.9,nt,nt,
Cc1ccc(Nc2cc(C)nc3c(C)cccc23)cc1,i,1.4,36%*,i,
COc1ccccc1CCNC(=O)C(=O)NCC1OCCN1S(=O)(=O)c1ccc(C)cc1 (stereo not given),i,nt,nt,nt,
O=C(Nc1ccc(Cl)cc1)C(Cl)C(=O)c1ccccc1 (stereo not given),i,0.25,70%*,i,
CCCCn1c(-c2csc(C(C)C)c2)n[nH]c1=S,i,8.1*,nt,nt,CHO-K1 Tl ctr=-2;KCNQ1 pot spec=22*;KCNQ2 pot conf=3.4*;Kir21 spec=-55;KCNQ2 W236L pot=40%*
COc1cc(/C=C2\SC(=S)N(NC(=O)c3ccccc3O)C2=O)ccc1O,i,nt,nt,nt,
CCN(CC)CCOC(=O)C(Cc1ccco1)Cc1cccc2ccccc12 (stereo not given),i,nt,36%*,i,
CC(=O)NC(Cc1c[nH]c2ccccc12)C(=O)OCC(=O)Nc1cc(C)on1 (stereo not given),i,0.63,nt,nt,
CCOc1ccc(C(=O)CC(=O)C(=O)NCCc2ccc(OC)c(OC)c2)cc1,i,nt,nt,nt,
O=[N+]([O-])c1cc(Cl)c(O)c2ncccc12,i,5.7*,i,i,CHO-K1 Tl ctr=-18;KCNQ1 pot spec=66*;KCNQ2 pot conf=-12;Kir21 spec=-21;KCNQ2 W236L pot=i
COc1ccc(Br)cc1CN(C)CC(=O)Nc1c(Cl)cccc1Cl,i,nt,nt,nt,
CC(=O)Nc1ccc(S(=O)(=O)N2CCN(c3cnn(C)c(=O)c3Cl)CC2)cc1,i,nt,nt,nt,
CN(C)c1ccc(/C=N\NC(=O)c2cccc3cc[nH]c23)cc1,i,1.1,nt,nt,
CC1CCc2c(sc3[nH]c(=S)n(C)c(=O)c23)C1 (stereo not given),i,20*,i,396%*,CHO-K1 Tl ctr=54*;KCNQ1 pot spec=-19;KCNQ2 pot conf=69*;Kir21 spec=-9;KCNQ2 W236L pot=i
Cc1ccc2nc(NCc3ccccc3)[nH]c2c1,i,nt,22%*,i,
COc1cccc(C(=O)Nc2nc(-c3ccccc3)c(-c3ccccc3)o2)c1,i,2.3,nt,nt,
CCOC(=O)C1(Cc2ccc(OC)cc2)CCN(C(=O)[C@@H]2CCCN2C(C)=O)CC1,i,1.4,nt,nt,
COC(=O)[C@H](C)NC(=O)COc1ccccc1,i,0.29,nt,nt,

# Compound activity: PubChem, Johns Hopkins Ion Channel Center
